Among the data in PubChem BioAssay AID485353 (National Center for Advancing Translational Sciences (NCATS), 2010) are Potency values, retold here.

Among all 330,000 compounds or so, about 610 (0.18%) were called active. Entries that show only a call come without a potency. Another 2% or so got no clear call; they are omitted. Calls follow the shape of the full dose curve. The sample as a whole holds a higher share of actives than the screen did.
Potency is read from the fitted curve at half-maximal effect.

The assay is described as follows: qHTS of Yeast-based Assay for SARS-CoV PLP. Also: nearly all actives have a fitted effect of over 55% in size. Conditions: S. cerevisiae expressing SARS-CoV PLpro; Potency: growth rescue; series mostly up to 32.9 µM.
As to `Cc1nn2c(c1-c1ccccc1)N=C(c1ccco1)CC2c1ccccc1` (stereo not drawn), the Potency result was “inactive”.

In the case of `CCOc1cccc(-c2nnc(SCC(=O)NC3CC3)n2C)c1`, the Potency entry is “inactive”.

For the molecule `O=C(NC1CCN(S(=O)(=O)c2ccc(F)cc2)CC1)c1ccccc1`, the Potency entry is “inactive”.

For the molecule `CCOC(=O)CN1C(=O)N[C@@H](c2ccc(Br)cc2)C(C(C)=O)=C1C`, the Potency result was “inactive”.

`CC1CN(C(=S)SCC(=O)c2ccccc2)CC(C)O1` (stereo not drawn): the Potency was 10 µM (active).

Regarding `CCN(CC)c1ccc(/C=N/Nc2nc(C)cc(C)n2)c(O)c1`, the Potency is 5.01 µM (active).

In the case of `COc1ccc(C)cc1NC(=O)CSc1ccc(Cl)cc1`, the Potency entry is “inactive”.

Take `CCc1nccn1CCC(=O)N1CCCC(N2CCN(c3ccccc3F)CC2)C1` (stereo not drawn): the Potency entry was “inactive”.

On to `CCOC(=O)c1c(N)sc2c1CCCC2=O`, for which the Potency result was “inactive”.

Regarding `CCc1ccccc1N1C(=O)C2C3CC(=O)C(c4ccccc43)C2C1=O` (stereo not drawn), the Potency entry was “inactive”.

Take `O=C(COC(=O)Cc1ccccc1F)NNC(=O)c1ccc(Cl)cc1`: the Potency entry was “inactive”.

In the case of `O=C(C(NS(=O)(=O)c1cccc2nsnc12)c1ccccc1)N1CCN(c2ccccc2)CC1` (stereo not drawn), the Potency result was “inactive”.

`COc1ccc2ccccc2c1/C=N/NC(=O)c1cc(C)[nH]n1`: the Potency entry was “inactive”.

Consider `CN(CC(=O)NCCN1CCOCC1)S(=O)(=O)c1ccc(F)cc1`, for which the Potency entry is “inactive”.

For the molecule `COc1ccc(CCNC(=O)COC(=O)c2ncc(Cl)c(Cl)c2Cl)cc1OC`, the Potency result was “inactive”.

In the case of `Cc1[nH]n(-c2ccc([N+](=O)[O-])cc2)c(=O)c1C=NCCN1CCN(C(=O)c2ccccc2F)CC1`, the Potency result was “inactive”.

Consider `CC(C#N)(NC(=O)CN1CCN(S(=O)(=O)c2cc(C(F)(F)F)ccc2Cl)CC1)C1CC1` (stereo not drawn), for which the Potency result was “inactive”.

Turning to `COc1ccc(NC(=O)CN(C)C(=O)c2ccc(NC3CC3)c([N+](=O)[O-])c2)cc1`, the Potency entry was “inactive”.

For the molecule `Cc1ccc(SCC(=O)c2sc(-c3ccccc3)nc2C)cc1`, the Potency was 3.55 µM (active).

Turning to `CC(C)N1CCC(=NNc2ccc([N+](=O)[O-])cc2S(=O)(=O)N2CCOCC2)CC1`, the Potency entry is “inactive”.

As to `CC1CN(S(=O)(=O)c2ccccc2)C(C)CN1S(=O)(=O)c1ccccc1` (stereo not drawn), the Potency entry was “inactive”.

As to `CC(NC(=S)Nc1ccccc1)C1COc2ccccc2O1` (stereo not drawn), the Potency was 10 µM (active).

Turning to `CCCN(CC1CC1)C(=S)NC(=O)c1ccccc1Br`, the Potency entry is “inactive”.

Regarding `COc1ccc(-c2cc(=O)oc3cc(OC(C)C(=O)NCC4CCC(C(=O)O)CC4)ccc23)cc1` (stereo not drawn), the Potency entry is “inactive”.

For the molecule `N#Cc1ccc(-c2nc3cc(C#N)c(C#N)cc3nc2-c2ccccc2)cc1C#N`, the Potency result was “inactive”.

Consider `Cc1c2cnn(-c3ccccc3)c(=O)c2c(C)n1CCCC(=O)N1CCN(C)CC1`, for which the Potency entry is “inactive”.

For the molecule `CCCCC(=O)N(c1ccc(OC)cc1)C1C=CS(=O)(=O)C1` (stereo not drawn), the Potency entry is “inactive”.

For `Cc1ccc(C(=O)COC(=O)CCN2C(=O)C3C4CC(C(Br)C4Br)C3C2=O)cc1` (stereo not drawn), the Potency is 12.6 µM (active).

As to `Cc1ccc(OCCC(=O)Nc2ccc(S(=O)(=O)Nc3nccs3)cc2)cc1`, the Potency entry is “inactive”.

Consider `CN(C)c1ccc(C(=S)N2CCN(C(=S)Nc3ccc(Cl)cc3)CC2)cc1`, for which the Potency entry is “inactive”.

For the molecule `Cc1cc2ccccc2n2c(SCC(=O)N3CCN(C(=O)c4ccco4)CC3)nnc12`, the Potency entry was “inactive”.

On to `COc1ccc(N(CCC(=O)NCCc2ccccc2)S(=O)(=O)c2ccc(C)cc2C)cc1`, for which the Potency entry was “inactive”.

As for `COC(=O)c1cc(OC)c(OC)cc1NC(=O)CSc1ccc(C)cc1`, the Potency result was “inactive”.
